Screen size: about 310,000 compounds; about 1,000 (0.32%) were called active. A selection follows. Potency and affinity values are given separately. Values without a mark were called inactive. The rule behind the calls is not given here.

A short description of this test: Inhibition of PhoP regulon, Salmonella typhi GFP reporter cells, confirmation, 4 h (AID 1850).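 Note: 0% = induced wells with vehicle and 100% = uninduced wells.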 Conditions: Salmonella Typhi PhoP-promoter GFP reporter, fluorescence, at 50 µM, hits give high values.
With `COc1ccc(-n2nc(C(=O)NCC(=O)N3CCN(c4ccccc4)CC3)c3ccccc3c2=O)c(OC)c1`, the inhibition was 3.7%.

Consider `CC(C)CCNc1nc(N2CCCC2)c2c(c1C#N)CCN(C)C2`, for which the inhibition is 19.4%.

Turning to `CCCCCNc1nc(NCCCO)c(C#N)c2c1CN(C)CC2`, the inhibition was -3.01%.

For `CC1(c2ccc(Cl)cc2Cl)NC(=O)N(CC(=O)Nc2ccc3[nH]c(=O)[nH]c3c2)C1=O` (stereo not drawn), the inhibition is -3.74%.

Turning to `COc1ccc(CNC(=O)C2CCCN(S(=O)(=O)N3CCC(C)CC3)C2)c(OC)c1` (stereo not drawn), the inhibition is -14.4%.

As to `CCN(CC)C(=O)c1sc(N2C(=O)Nc3ccccc3N2O)c(C(=O)OC)c1C`, the inhibition is -7.07%.

Take `Cc1ccc(N2C(=O)CC(Sc3ncccc3C(=O)O)C2=O)cc1` (stereo not drawn): the inhibition is -7.58%.

With `CCOc1ccc(NC2=NC(C)(C)N=C(N)N2)cc1`, the inhibition was 5.96%.

On to `NC1=NC2(CCCCC2)N=C(Nc2ccc(F)cc2F)N1`, for which the inhibition is 19%.

As to `Cc1ccc(NC2=NC3(CCCC3)N=C(N)N2)c(C)c1`, the inhibition is 13.7%.

As for `CCCCOc1ccc(N2C(N)=NC(N)=NC23CCCCC3)cc1`, the inhibition was 4.38%.

Regarding `Cc1nc2ccccc2c(=O)n1/N=C/c1cn[nH]c1-c1ccccc1`, the inhibition was -0.17%.

Regarding `Cc1ccc(-c2[nH]ncc2/C=N/n2c(COc3ccccc3)nc3ccccc3c2=O)cc1`, the inhibition is -8.67%.

On to `Cc1nc2ccccc2c(=O)n1/N=C/c1ccccc1O`, for which the inhibition was 1.57%.

In the case of `Cc1nc2ccccc2c(=O)n1/N=C/c1cc(Br)cc(Br)c1O`, the inhibition was 9.81%.

As to `COc1ccc(NC(=O)C2CCCN2C(=O)NCc2ccccc2)cc1` (stereo not drawn), the inhibition is -5.86%.

Regarding `CSc1cccc(N2CC(C(=O)N(CC(C)C)c3c(N)n(Cc4ccccc4)c(=O)[nH]c3=O)CC2=O)c1` (stereo not drawn), the inhibition was -3.17%.

For the molecule `CCOc1ccc(C(=O)Nc2nnc(C(C)C)s2)cc1OCC`, the inhibition is -1.68%.

For `COCCN1CCN(C(=O)C2CCC(=O)N(CCc3ccc(Cl)cc3)C2)CC1` (stereo not drawn), the inhibition is -4.1%.

On to `Nc1ncnc(Nc2ccc(F)cc2)n1`, for which the inhibition was -3.3%.

Consider `COc1ccc(Nc2ccnc(Nc3ccc(OC)cc3)n2)cc1`, for which the inhibition was -1.84%.

Turning to `c1ccc(Nc2cccc(Nc3ccccc3)n2)cc1`, the inhibition is 6.98%.

On to `O=C(O)c1cccc(Nc2ccnc(Nc3cccc(C(=O)O)c3)n2)c1`, for which the inhibition is 2.42%.

As for `Cc1c(C(=O)O)oc2ccc(S(=O)(=O)N3CCCCC3C(=O)O)cc12` (stereo not drawn), the inhibition was -3.93%.

For the molecule `C/C=C/c1ccc(OCC(O)CN2CCCCC2CC)c(OC)c1` (stereo not drawn), the inhibition was 8.19%.

In the case of `S=C1NC2(CCCCC2)NC12CCCCC2`, the inhibition is -9.21%.

On to `Cc1sc2nc(SCC(N)=O)n(-c3ccccc3)c(=O)c2c1C`, for which the inhibition was -0.27%.

With `O=C(NNc1nc2cc3c(cc2s1)OCO3)c1cccc(F)c1`, the inhibition was -11.1%.

For `O=C(NNc1nc2ccccc2s1)c1ccc(F)cc1`, the inhibition was -6.05%.

Turning to `CC(C)(C)c1ccc(S(=O)(=O)NNC(=O)C2CCN(Cc3cccc(F)c3)CC2)cc1`, the inhibition is 6.86%.

In the case of `C=CCOC(=O)C1=C(C)NC(SCC(=O)Nc2nccs2)=C(C#N)C1c1ccc(Cl)cc1` (stereo not drawn), the inhibition is 3.36%.

Regarding `CN1CCN(C2Cc3ccccc3Sc3cc(C(F)(F)F)ccc32)CC1` (stereo not drawn), the inhibition is 2.06%.

Turning to `CN1Cc2cccc3c2C(Cc2ccccc2S3)C1` (stereo not drawn), the inhibition is -6.53%.

As to `c1ccc2c(c1)CC(N1CCCCC1)c1ccccc1N2` (stereo not drawn), the inhibition is -3.45%.

`CC(C)c1ccc2c(c1)C(N1CCNCC1)Cc1ccc(F)cc1S2` (stereo not drawn): the inhibition is 19.3%.

As for `CN1CCN(C2Cc3ccccc3Sc3ccc(Cl)cc32)CC1` (stereo not drawn), the inhibition was -13%.

`O=C1Cc2ccccc2Sc2ccc(Cl)cc21`: the inhibition was -8.12%.

Take `c1ccc2c(c1)CC(N1CCCCC1)c1ccccc1S2` (stereo not drawn): the inhibition was 16.3%.

Regarding `NC(=O)CCN1CCN(CCOC2Cc3cc(Cl)ccc3Sc3ccccc32)CC1` (stereo not drawn), the inhibition was -4.99%.

Turning to `Cc1ccccc1NC(=O)c1ccco1`, the inhibition is -6.44%.

As to `COc1ccc(/C=C2\CCCC3C2=NC(=S)NC3c2ccc(OC)cc2)cc1` (stereo not drawn), the inhibition is -6.47%.

For the molecule `COc1ccccc1-c1nc(-c2ccc(Br)cc2)no1`, the inhibition is 19.9%.

In the case of `CC1CCCCN1CCNC(=O)c1ccc2c(c1)N(Cc1cccc(Cl)c1)C(=O)c1ccccc1S2=O` (stereo not drawn), the inhibition was -21.9%.

`Cc1ccc(CNC(=O)C2CC(c3ccc(C(F)(F)F)cc3)=NO2)o1` (stereo not drawn): the inhibition was -0.47%.

As for `CCCc1cc(C(=O)OC)c(NC(=O)OCC)s1`, the inhibition was 0.48%.

For the molecule `COC(=O)CNC(=O)c1ccc(NS(=O)(=O)c2cc([N+](=O)[O-])ccc2Cl)cc1`, the inhibition is -1.71%.

As to `CN(C)C(=O)c1ccc(-n2cnc3ccccc3c2=O)cc1`, the inhibition is 6.15%.

In the case of `Cc1cc(O)c2c(c1)C(=O)c1cc(O)cc(O)c1C2=O`, the inhibition was -20.4%.

With `COc1cc(NC(=O)c2cccs2)c(C(=O)OCC(=O)NC(=O)NCc2ccccc2)cc1OC`, the inhibition was -3.62%.

Regarding `O=C(COC(=O)c1ccc([N+](=O)[O-])s1)Nc1ccccc1`, the inhibition is 4.19%.

With `NS(=O)(=O)c1ccc(NC(=O)COC(=O)c2ccc([N+](=O)[O-])s2)cc1`, the inhibition is 9%.

Consider `S=c1[nH]nc(COc2ccc(Cl)cc2)n1-c1ccc(Cl)cc1`, for which the inhibition is 2.37%.

As for `Cc1ccc(N=Nc2ccc(O)c3ncccc23)cc1`, the inhibition was -8.35%.

With `Cc1ccccc1N=Nc1ccc(O)c2ncccc12`, the inhibition was -0.137%.

As to `CCOc1ccc(N(CC(=O)NC2CCCCC2)C(=O)CCC(=O)Nc2cc(C)ccn2)cc1`, the inhibition was 2.46%.

On to `COc1ccc(C(CCN)c2ccc3c(c2)OCO3)cc1` (stereo not drawn), for which the inhibition was -14.2%.

Take `COc1ccc(C(CCNCc2ccc(N(C)C)cc2)c2ccccc2)cc1` (stereo not drawn): the inhibition is 6.13%.

As to `Cc1ccccc1OCCN1C(=O)c2ccccc2C1=O`, the inhibition was -6.01%.

Turning to `CCCNC(=O)COC(=O)c1ccc(S(=O)(=O)N2CCCCCC2)cc1`, the inhibition was -7.39%.

`CCCCCCC(=O)N1CCN(c2cc3c(cc2F)c(=O)c(C(=O)O)cn3CC)CC1`: the inhibition is -12.4%.

With `CCCCCCCC(=O)N1CCN(c2cc3c(cc2F)c(=O)c(C(=O)O)cn3CC)CC1`, the inhibition was 9.58%.

Regarding `CCCCCCCCCC(=O)N1CCN(c2cc3c(cc2F)c(=O)c(C(=O)O)cn3CC)CC1`, the inhibition was -9.96%.

For the molecule `C=CCNC(=S)N1CCN(c2ncc3c(=O)c(C(=O)O)cn(CC)c3n2)CC1`, the inhibition was -7.57%.

For `CCCCCCCCC(=O)N1CCN(c2cc3c(cc2F)c(=O)c(C(=O)O)cn3CC)CC1`, the inhibition is -9.35%.

For `CCn1cc(C(=O)O)c(=O)c2cnc(N3CCN(C(=S)Nc4ccccc4)CC3)nc21`, the inhibition was 7.15%.

On to `Cn1ccnc1SCC(=O)NC1CCCC1`, for which the inhibition was -6.69%.

Regarding `Cc1cccc2cc(CN(C(=O)c3cccc([N+](=O)[O-])c3)C(C)C)c(=O)[nH]c12`, the inhibition is -4.34%.

Consider `COc1ccc(NC(=O)c2nc3nc(C)cc(C(F)F)n3n2)cc1OC`, for which the inhibition was -3.09%.

For `CC(C)(C)c1ccc(CS(=O)(=O)CC2(O)CCN(C(=O)c3cccc(C(F)(F)F)c3)CC2)cc1`, the inhibition is -0.12%.

For `CS(=O)(=O)c1ccc(Cl)c(NC(=O)COC(=O)Cc2c[nH]c3ccccc23)c1`, the inhibition was -1.58%.

On to `Cc1cc(N(CCO)CCO)ccc1N=Nc1cc(F)ccc1F`, for which the inhibition was 22.3%.

On to `CCCOc1cccc(C(=O)Nc2cccc3ncccc23)c1`, for which the inhibition is -5.81%.

As for `CCOc1ccc(S(=O)(=O)N2CCN(C(=O)c3sccc3C)CC2)cc1`, the inhibition was -3.32%.

Take `CCCCCCn1cc(C(=O)O)c(=O)c2cc(F)c(N3CCN(C)CC3)cc21`: the inhibition is -6.43%.

Turning to `CCOC(=O)c1cn(CC)c2cc(N3CCCCC3)c(F)cc2c1=O`, the inhibition is -24.8%.

As to `CCCCCCn1cc(C(=O)O)c(=O)c2cc(F)c(N3CCN(C(=O)OCC)CC3)cc21`, the inhibition is -8.26%.

With `CCCCNc1nnc(SCC(=O)N2CCN(S(=O)(=O)c3ccc4ccccc4c3)CC2)s1`, the inhibition was -3.79%.

As to `CC(=O)Nc1cccc(C(=O)OC(C)C(=O)NC2CCCc3ccccc32)c1` (stereo not drawn), the inhibition is -2.01%.

As to `CCNc1cc(N2CCOCC2)nc(SC)n1`, the inhibition is 7.57%.

As for `CCOC(=O)c1cn(C2CC2)c2c(F)c(F)c(F)cc2c1=O`, the inhibition was 5.55%.

In the case of `COC(=O)C(c1cc(OC)c(O)c(OC)c1)(N1CCNC(C)C1)C(F)(F)F` (stereo not drawn), the inhibition is -16.6%.

Turning to `CCOC(=O)c1cn(C2CC2)c2c(F)c(NCCCN(C)C)c(F)cc2c1=O`, the inhibition was 4.81%.

For the molecule `Cc1cccc(-c2cc(=O)c(C(=O)O)cn2-c2ccc(F)cc2F)c1`, the inhibition is -13.4%.

In the case of `COc1c(F)c(F)cc2c(=O)c(C(=O)O)cn(C3CC3)c12`, the inhibition is 1.27%.

`O=C(O)c1cn(C2CCCCC2)c2ccccc2c1=O`: the inhibition was 2.42%.

`O=C(O)c1cn(-c2ccc(N3CCCC3)c(F)c2)c2c(F)c(F)c(F)cc2c1=O`: the inhibition was -7.01%.

As to `O=C(Nc1cccnc1)C1CC(c2ccccc2O)=NO1` (stereo not drawn), the inhibition was -2.59%.

For `CCNc1nc(NCC)nc(OCCOC(=O)c2ccccc2)n1`, the inhibition is -3.56%.

As to `COc1cc(CNCCN2CCOCC2)ccc1OCc1ccccc1Cl`, the inhibition is 8.72%.

`COc1cccc(C2c3[nH]c4ccccc4c3C[C@H]3C(=O)N(c4ccccc4C(=O)N4CCC(C(=O)O)CC4)C(=O)N23)c1` (stereo partly drawn): the inhibition is -4.46%.

Turning to `O=C(c1cccc(F)c1)N1CCN(C(=O)c2cc3nc(-c4ccco4)cc(C(F)(F)F)n3n2)CC1`, the inhibition was -3.4%.

With `COc1cc(NC(=O)Cc2ccc(F)cc2)cc(OC)c1OC`, the inhibition was -5.66%.

As to `CCOC(=O)Cc1csc(NC(NC(=O)CC)(C(F)(F)F)C(F)(F)F)n1`, the inhibition is 0.93%.

The values are drawn from PubChem BioAssay AID1850 (Southern Research Specialized Biocontainment Screening …, 2009).
